Records with an inconclusive call do not appear. Active and inactive are the calls of the source. Unless noted, calls follow the shape of the dose curve; as a rule, active = well fitted curve in the direction sought with a large enough effect; inconclusive = small, poorly fitted or top-dose-only effect, or another doubt; inactive = no such curve, though single readings can be large; an effect the other way counts as inactive or inconclusive.

We go through six compounds from PubChem BioAssay (NCATS).

Test [1] addresses M-phase phosphoprotein 8 (Homo sapiens) (UniProt Q99549). Nature of the test: qHTS Validation Assay for Inhibitors for MPP8 Chromodomain Interactions with Methylated Histone Tails (AID 488949).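 Also: AlphaScreen signal from MPP8 chromodomain bound to biotinylated H3K9me3 peptide; top concentration of the series differs between compounds; % is scaled to controls: 0 for no effect and ±100 for the full control effect; nearly all actives have a fitted effect of over 55% in size.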 The method, boiled down:
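AlphaScreen proximity signal from streptavidin donor and Ni-chelate acceptor beads (10 ug/mL each) reported binding of MPP8 to trimethyl-K9 H3(1-18) peptide, both at 50 nM. The complex formed 30 min before a 30 min compound exposure at room temperature, in PBS pH 7.4.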
In general terms: qHTS replaces the single test concentration by a dilution series.

Test [2] addresses Chromobox protein homolog 1 (Homo sapiens) (UniProt P83916). Nature of the test: qHTS Validation Assay for Inhibitors of HP1-beta Chromodomain Interactions with Methylated Histone Tails (AID 488953).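 Also: loss of AlphaScreen luminescence from HP1-beta binding biotinylated H3K9me3 peptide; series mostly up to about 110 µM; % is scaled to controls: 0 for no effect and ±100 for the full control effect; nearly all actives have a fitted effect of over 50% in size.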 An outline of the steps: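 AlphaScreen proximity readout: streptavidin donor and Ni-chelate acceptor beads, 10 ug/mL final, 30 min dark, RT. Complex of 50 nM HP1-beta and 50 nM b-H3(1-18)K9me3 formed 30 min, then compound-treated 30 min; PBS pH 7.4/0.01% Tween-20.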

The target in test [3] is Methanococcus maripaludis chaperonin (MmCpn) (UniProt Q6LX38). Nature of the test: High-Throughput Screening for Modulators of Cytosolic Chaperonin Activity: MmCpn Primary Screen (AID 488978).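 Also: 50 nM MmCpn enzyme hydrolysing 30 µM ATP at 37 °C; 0% is about no effect.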 The method, boiled down:
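ATPase activity of 50 nM MmCpn was assayed with 30 uM ATP, 10 minutes at 37C, after a 5 min compound preincubation at room temperature. ADP production was read as HTRF emission at 590 and 665 nm.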

Test [4] concerns the target Transient receptor potential cation channel subfamily V member 1 (Homo sapiens) (UniProt Q8NER1). Nature of the test: HTS Assay for Compounds that Act as Enhancers of the Vanilloid Receptor 1 (AID 488979). Also: 0% is about no effect. The method, boiled down:
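Calcium influx kinetics via Fluo-8 (480/520 nm) in TRPV1-expressing cells, 2000/well cultured overnight at 35.5C. Compound-alone read 3 min (agonist phase), followed by EC20 capsaicin challenge for 2 min (enhancer phase).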

Test [5] has as its target Thyrotropin receptor (Homo sapiens) (UniProt P16473). Nature of the test: qHTS Assay for Antagonists of the Thyroid Stimulating Hormone Receptor (AID 488980). Also: series mostly up to about 58 µM; 0% is about no effect. An outline of the steps:
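Inhibition of cAMP raised by EC80 TSH (4 nM final) was read by HTRF, with lysate cAMP competing against cAMP-d2 for cryptate antibody after 30 min at room temperature. The cells were transfected HEK293 held in phosphodiesterase inhibitor RO 20-1724 at 70 uM.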

Test [6] addresses D(1A) dopamine receptor (Homo sapiens) (UniProt P21728). Nature of the test: HTS Assay for Allosteric Agonists of the Human D1 Dopamine Receptor: Primary Screen for Agonists (AID 488981). Also: 0% is about no effect. An outline of the steps: (§1)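 Calcium flux in an inducible, force-coupled HEK293 Trex D1 line (overnight at 30 C): agonist mode is the 180 s kinetic read after compound; potentiator mode is the following 180 s read after dopamine at EC20.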

The target is the same in test [7]. Nature of the test: HTS Assay for Allosteric Agonists of the Human D1 Dopamine Receptor: Primary Screen for Potentiators (AID 488982). Also: 0% is about no effect. An outline of the steps:
as §1

The target is the same in test [8]. Nature of the test: HTS Assay for Allosteric Agonists of the Human D1 Dopamine Receptor: Primary Screen for Antagonists (AID 488983).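 Also: calcium flux response to an EC80 dopamine challenge measured with no-wash dye; % is scaled to controls: 0 for no effect and ±100 for the full control effect; nearly all actives have a fitted effect of over 65% in size.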 An outline of the steps:
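Calcium flux readout, no-wash dye, inducible HEK293 T-REx D1 line (force-coupled). Compound added after 10 s baseline, 180 s kinetic read; then dopamine at EC80, further 180 s read.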

For test [9], the target named is ATP-dependent 6-phosphofructokinase (Trypanosoma brucei brucei) (UniProt O15648). Nature of the test: qHTS Assay to Find Inhibitors of T. brucei phosphofructokinase: hit validation (AID 492961).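 Also: luminescence reports ADP formed as PFK phosphorylates fructose-6-phosphate with ATP; series mostly up to about 51 µM; % is scaled to controls: 0 for no effect and ±100 for the full control effect.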 An outline of the steps:
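In this biochemical qHTS validation, titrated compounds were tested against 1.25 nM PFK with 0.1 mM ATP and 0.5 mM F6P. Percent activity came from controls lacking or containing enzyme.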

Test [10] in a line: Validation screen for small molecules that induce genotoxicity in human embryonic kidney (HEK293T) cells expressing luciferase-tagged ELG1 (AID 493106). Also: potency is read from the fitted curve at half-maximal effect. An outline of the steps: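 qHTS format; 2,000 HEK293T ELG1-luc cells/well; 23 nL compound via pin tool; 16 hr, 37 °C/5% CO2; ONE-Glo, 30 min RT; luminescence read.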
Test [11] can be described thus: Nrf2 qHTS screen for inhibitors: Validation (AID 493153; active = well fitted inhibition curve with a large enough effect in the main read-out, with a control signal flat, not every such curve was filed as active). Conditions: Potency: luciferase luminescence; viability change: measured here: cytotoxicity max response. The method, boiled down: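 Concentration-response test in A549 ARE_Fluc reporter cells (5% FBS OPTI-MEM), compound exposure 18-24 h at 37°C, 5% CO2. Cell viability measured first by CellTiter-Fluor fluorescence; ARE-driven luciferase luminescence then measured as Nrf2 activity.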

The nature of test [12]: qHTS for Inhibitors of Cell Surface uPA Generation: Validation Assay (AID 493164).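 Also: RAW 264.7 macrophage cells exposed to compound for 18 h; 0% is about no effect.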 The method, boiled down:
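Compounds are titrated over seven points (2.45 nM–38.3 uM final) onto pre-plated RAW 264.7 cells and incubated for 18 h. Retained intracellular ATP, measured with ATP-Lite, indicates blocked lethal factor entry.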

Test [13] concerns the target Galactokinase (Homo sapiens) (UniProt P51570). Nature of the test: qHTS Validation Assay for Inhibitors of Human Galactokinase (GALK) (AID 493189). Also: 0% is about no effect. The method, boiled down: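 Inhibition was measured as remaining ATP, detected by luciferase luminescence after a 1 h room-temperature reaction. Final conditions: 5 nM GALK, 100 uM galactose, 35 uM ATP, pH 8.0 HEPES buffer.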

Test [14] in a line: Validation screen for small molecules that induce DNA re-replication in SW480 colon adenocarcinoma cells (AID 504364). Also: 0% is about no effect. An outline of the steps: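 Read-out: total Hoechst intensity of nuclei by fluorescence scanning imager; hits raise the fraction of nuclei with elevated DNA content. Cells received compound for 48 hr at 37 C before a 40 min stain.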
In test [15] the target is Peptidyl-prolyl cis-trans isomerase NIMA-interacting 1 (Homo sapiens) (UniProt Q13526). Nature of the test: qHTS Validation Assay to Find Inhibitors of Pin1 (AID 504536; active = well fitted inhibition curve with a large enough effect in the polarisation, with a control signal flat, not every such curve was filed as active; the % refers to the polarisation;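 also: 0% = full Pin1 enzyme wells and -100% = no-enzyme wells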). The method, boiled down:
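Fluorescence polarization competition: compounds (titration) displace HiFluor-488-labeled Pin1-1b peptide from Pin1 (0.3 uM final) in pH 7.5 HEPES buffer with DTT, 10 min at room temperature; %Activity normalized to no-enzyme wells, curves fitted.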

Test [16] concerns the target Phosphoglycerate kinase, glycosomal (Trypanosoma brucei brucei) (UniProt P07378). Nature of the test: qHTS Validation Assay to Find Inhibitors of Phosphoglycerate Kinase (AID 504547).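 Also: control wells lack PGK and mark full inhibition.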 The method, boiled down: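 Luminescence end-point (Kinase-Glo Plus, 10 min) after a 60 min room-temperature coupled reaction. GAPDH at 100nM final supplies 1,3-BPG to PGK. Buffer: 100mM TEA pH 7.6, 5mM MgCl2, 0.01% Tween-20. Wells lacking PGK served as controls.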

The target in test [17] is phosphoglycerate mutase (Leishmania major) (UniProt Q4Q090). Nature of the test: qHTS Validation Assay to Find Inhibitors of Phosphoglycerate Mutase (AID 504548). Also: series mostly up to about 58 µM; % is scaled to controls: 0 for no effect and ±100 for the full control effect. The method, boiled down:
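Lm PGAM 1.25nM final; 100 mM TEA pH 7.6, 5 mM MgCl2, 0.01% Tween-20; 45 min RT; Kinase-GloPlus, 10 min; end-point luminescence. Enzyme-free wells as negative controls.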

The target in test [18] is Ubiquitin carboxyl-terminal hydrolase 1 (Homo sapiens) (UniProt O94782). Nature of the test: Inhibitors of USP1/UAF1: Pilot qHTS (AID 504865).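 Also: rhodamine fluorescence freed from ubiquitin-rhodamine substrate followed over time; top concentration of the series differs between compounds; % is scaled to controls: 0 for no effect and ±100 for the full control effect; nearly all actives have a fitted effect of over 35% in size.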 An outline of the steps: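 Deubiquitinase activity followed as kinetic rhodamine fluorescence release from 150 nM Ub-Rho. 1 nM USP1/UAF1 with compound, after 15 min room-temperature preincubation, in HEPES pH 7.8 buffer containing TCEP, EDTA, BSA and Tween-20.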

For test [19], the target named is ATPase family AAA domain-containing protein 5 (Homo sapiens) (UniProt Q96QE3). Nature of the test: Validation screen for small molecules that inhibit ELG1-dependent DNA repair in human embryonic kidney (HEK293T) cells expressing luciferase-tagged ELG1 (AID 493107).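 Also: cells co-treated with the DNA-damaging agent 5-fluorouridine alongside compound; series mostly up to about 46 µM; % is scaled to controls: 0 for no effect and ±100 for the full control effect; inhibitors lower the ELG1-luciferase luminescence signal; nearly all actives have a fitted effect of over 70% in size.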 The method, boiled down: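 ELG1-luciferase HEK293T reporter; 5-fluorouridine + compound/DMSO, 16 hr, 37 °C, 5% CO2; ONE-Glo 30 min RT; luminescence read, qHTS format.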

Test [20] addresses Thyrotropin-releasing hormone receptor (Homo sapiens) (UniProt P34981). Nature of the test: qHTS for Small Molecule Agonists and Allosteric Enhancers of Human TRH Receptor: Validation Screen for Agonists (AID 493127;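 active = calcium activation more than 3 SD above the typical response in the agonist read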;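 also: intracellular calcium rise by fluo-8 fluorescence before TRH EC20 addition; 0% is about no effect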). The note with it: TRH receptor agonist cell assay; at 2 µM; stronger effect = higher value. The method, boiled down: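 Read-out: intracellular calcium release measured kinetically by FDSS (fluo-8, ex 480/em 530 nm), 1 reading/s after a 10-cycle baseline. TRHR cells, 2000/well, cultured 18 h at 33.5C, dye-loaded at room temp. Compound-evoked positive calcium signal flags agonists.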

Sequence of Peptidyl-prolyl cis-trans isomerase NIMA-interacting 1 (Homo sapiens) (Q13526 whole entry, looked up): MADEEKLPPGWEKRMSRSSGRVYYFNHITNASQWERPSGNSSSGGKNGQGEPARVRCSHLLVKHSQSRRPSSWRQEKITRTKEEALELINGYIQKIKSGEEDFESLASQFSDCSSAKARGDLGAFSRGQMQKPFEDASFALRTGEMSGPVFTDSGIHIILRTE
Sequence of Chromobox protein homolog 1 (Homo sapiens) (P83916 whole entry, looked up): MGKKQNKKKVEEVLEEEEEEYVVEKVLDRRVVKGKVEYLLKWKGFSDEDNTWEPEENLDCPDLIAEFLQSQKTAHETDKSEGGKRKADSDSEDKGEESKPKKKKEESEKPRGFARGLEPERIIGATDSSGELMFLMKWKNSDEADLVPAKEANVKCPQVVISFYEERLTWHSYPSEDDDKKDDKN
Sequence of Phosphoglycerate kinase, glycosomal (Trypanosoma brucei brucei) (P07378 whole entry, looked up): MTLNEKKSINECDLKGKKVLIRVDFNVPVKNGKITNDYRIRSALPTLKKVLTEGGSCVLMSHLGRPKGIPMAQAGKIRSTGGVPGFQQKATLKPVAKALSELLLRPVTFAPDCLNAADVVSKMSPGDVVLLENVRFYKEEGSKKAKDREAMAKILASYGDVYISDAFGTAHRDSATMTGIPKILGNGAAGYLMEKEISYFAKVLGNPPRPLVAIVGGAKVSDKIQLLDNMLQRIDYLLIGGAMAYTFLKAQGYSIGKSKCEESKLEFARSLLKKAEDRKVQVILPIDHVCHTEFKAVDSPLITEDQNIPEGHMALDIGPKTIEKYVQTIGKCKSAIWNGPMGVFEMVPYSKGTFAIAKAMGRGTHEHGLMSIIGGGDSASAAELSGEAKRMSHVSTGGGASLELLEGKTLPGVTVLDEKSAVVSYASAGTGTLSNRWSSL
Sequence of M-phase phosphoprotein 8 (Homo sapiens) (Q99549 whole entry, looked up): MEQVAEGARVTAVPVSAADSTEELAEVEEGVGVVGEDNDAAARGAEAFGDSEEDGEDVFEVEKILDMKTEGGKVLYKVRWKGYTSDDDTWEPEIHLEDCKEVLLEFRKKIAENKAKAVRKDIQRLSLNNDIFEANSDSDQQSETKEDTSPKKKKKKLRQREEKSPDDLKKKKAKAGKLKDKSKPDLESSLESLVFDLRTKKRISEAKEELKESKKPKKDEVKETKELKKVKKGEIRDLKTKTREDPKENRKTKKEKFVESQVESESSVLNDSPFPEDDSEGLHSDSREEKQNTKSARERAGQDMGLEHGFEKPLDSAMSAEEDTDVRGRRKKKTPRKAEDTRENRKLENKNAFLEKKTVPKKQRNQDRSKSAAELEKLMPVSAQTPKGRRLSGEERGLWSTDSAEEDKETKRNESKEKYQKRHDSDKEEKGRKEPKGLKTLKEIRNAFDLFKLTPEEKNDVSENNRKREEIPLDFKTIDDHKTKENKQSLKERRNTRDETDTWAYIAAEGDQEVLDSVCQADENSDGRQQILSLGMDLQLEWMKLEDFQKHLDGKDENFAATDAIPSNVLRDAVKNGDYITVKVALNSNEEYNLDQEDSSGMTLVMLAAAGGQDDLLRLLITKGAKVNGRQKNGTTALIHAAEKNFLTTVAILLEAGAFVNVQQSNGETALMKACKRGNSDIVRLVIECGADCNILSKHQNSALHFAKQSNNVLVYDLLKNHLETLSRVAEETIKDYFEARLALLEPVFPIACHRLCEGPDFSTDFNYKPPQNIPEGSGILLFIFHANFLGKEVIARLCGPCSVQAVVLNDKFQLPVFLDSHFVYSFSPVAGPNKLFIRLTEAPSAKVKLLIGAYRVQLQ
Sequence of Thyrotropin receptor (Homo sapiens) (P16473 whole entry, looked up): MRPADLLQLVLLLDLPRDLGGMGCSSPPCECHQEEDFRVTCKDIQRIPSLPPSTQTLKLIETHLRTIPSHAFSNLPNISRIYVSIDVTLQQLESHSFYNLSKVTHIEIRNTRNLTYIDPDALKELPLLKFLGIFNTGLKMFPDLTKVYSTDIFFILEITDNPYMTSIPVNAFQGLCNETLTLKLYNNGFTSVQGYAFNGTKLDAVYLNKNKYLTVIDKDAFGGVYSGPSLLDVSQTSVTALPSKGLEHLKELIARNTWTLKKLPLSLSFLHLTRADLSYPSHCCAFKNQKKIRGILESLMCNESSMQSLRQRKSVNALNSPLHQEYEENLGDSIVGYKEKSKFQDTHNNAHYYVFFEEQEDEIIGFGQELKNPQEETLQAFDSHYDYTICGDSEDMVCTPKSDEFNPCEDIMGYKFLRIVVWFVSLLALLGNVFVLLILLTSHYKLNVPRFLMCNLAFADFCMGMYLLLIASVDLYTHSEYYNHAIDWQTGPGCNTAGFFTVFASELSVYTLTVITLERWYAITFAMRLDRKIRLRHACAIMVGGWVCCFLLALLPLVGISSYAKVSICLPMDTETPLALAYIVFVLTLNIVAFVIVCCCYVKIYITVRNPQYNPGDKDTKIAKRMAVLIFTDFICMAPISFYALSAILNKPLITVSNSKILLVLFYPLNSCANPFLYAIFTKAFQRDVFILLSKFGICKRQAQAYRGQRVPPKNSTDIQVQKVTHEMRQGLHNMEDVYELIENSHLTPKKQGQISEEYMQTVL
Sequence of Methanococcus maripaludis chaperonin (MmCpn) (Q6LX38 1-543): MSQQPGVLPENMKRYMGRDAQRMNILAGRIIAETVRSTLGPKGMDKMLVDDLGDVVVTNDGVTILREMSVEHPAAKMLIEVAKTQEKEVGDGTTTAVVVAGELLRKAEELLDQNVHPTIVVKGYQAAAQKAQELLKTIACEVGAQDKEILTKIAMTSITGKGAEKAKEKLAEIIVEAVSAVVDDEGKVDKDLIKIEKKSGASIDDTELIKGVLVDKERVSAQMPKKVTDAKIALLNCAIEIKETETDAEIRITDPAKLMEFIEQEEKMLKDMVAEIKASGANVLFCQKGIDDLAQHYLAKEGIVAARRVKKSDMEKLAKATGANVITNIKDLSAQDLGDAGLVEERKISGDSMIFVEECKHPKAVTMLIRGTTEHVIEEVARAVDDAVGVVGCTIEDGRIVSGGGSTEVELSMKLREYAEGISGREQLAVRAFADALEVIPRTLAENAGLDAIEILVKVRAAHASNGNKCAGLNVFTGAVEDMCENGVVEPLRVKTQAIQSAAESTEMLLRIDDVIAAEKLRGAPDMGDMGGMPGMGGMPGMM
Sequence of Galactokinase (Homo sapiens) (P51570 whole entry, looked up): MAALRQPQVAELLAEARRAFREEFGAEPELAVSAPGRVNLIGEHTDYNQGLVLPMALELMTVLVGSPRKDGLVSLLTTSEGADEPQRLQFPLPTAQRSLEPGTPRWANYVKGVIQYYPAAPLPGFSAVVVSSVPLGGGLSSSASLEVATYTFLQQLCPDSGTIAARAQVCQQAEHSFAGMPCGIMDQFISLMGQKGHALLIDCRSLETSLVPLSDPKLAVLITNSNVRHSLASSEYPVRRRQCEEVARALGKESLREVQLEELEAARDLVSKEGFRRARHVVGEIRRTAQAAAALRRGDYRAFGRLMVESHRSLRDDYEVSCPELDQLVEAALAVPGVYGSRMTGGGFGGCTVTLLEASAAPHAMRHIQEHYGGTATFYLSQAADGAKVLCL
Sequence of Thyrotropin-releasing hormone receptor (Homo sapiens) (P34981 whole entry, looked up): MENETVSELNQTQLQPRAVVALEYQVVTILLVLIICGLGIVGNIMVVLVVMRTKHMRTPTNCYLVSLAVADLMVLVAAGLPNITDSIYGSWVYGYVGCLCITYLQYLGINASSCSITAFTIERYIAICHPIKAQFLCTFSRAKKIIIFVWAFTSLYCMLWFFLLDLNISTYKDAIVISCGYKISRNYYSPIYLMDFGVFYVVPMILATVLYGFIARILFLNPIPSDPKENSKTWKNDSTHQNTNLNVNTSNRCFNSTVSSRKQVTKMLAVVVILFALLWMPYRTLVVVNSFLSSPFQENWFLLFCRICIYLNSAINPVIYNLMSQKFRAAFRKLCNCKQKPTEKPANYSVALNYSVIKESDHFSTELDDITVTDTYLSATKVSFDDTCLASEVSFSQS
Sequence of Transient receptor potential cation channel subfamily V member 1 (Homo sapiens) (Q8NER1 whole entry, looked up): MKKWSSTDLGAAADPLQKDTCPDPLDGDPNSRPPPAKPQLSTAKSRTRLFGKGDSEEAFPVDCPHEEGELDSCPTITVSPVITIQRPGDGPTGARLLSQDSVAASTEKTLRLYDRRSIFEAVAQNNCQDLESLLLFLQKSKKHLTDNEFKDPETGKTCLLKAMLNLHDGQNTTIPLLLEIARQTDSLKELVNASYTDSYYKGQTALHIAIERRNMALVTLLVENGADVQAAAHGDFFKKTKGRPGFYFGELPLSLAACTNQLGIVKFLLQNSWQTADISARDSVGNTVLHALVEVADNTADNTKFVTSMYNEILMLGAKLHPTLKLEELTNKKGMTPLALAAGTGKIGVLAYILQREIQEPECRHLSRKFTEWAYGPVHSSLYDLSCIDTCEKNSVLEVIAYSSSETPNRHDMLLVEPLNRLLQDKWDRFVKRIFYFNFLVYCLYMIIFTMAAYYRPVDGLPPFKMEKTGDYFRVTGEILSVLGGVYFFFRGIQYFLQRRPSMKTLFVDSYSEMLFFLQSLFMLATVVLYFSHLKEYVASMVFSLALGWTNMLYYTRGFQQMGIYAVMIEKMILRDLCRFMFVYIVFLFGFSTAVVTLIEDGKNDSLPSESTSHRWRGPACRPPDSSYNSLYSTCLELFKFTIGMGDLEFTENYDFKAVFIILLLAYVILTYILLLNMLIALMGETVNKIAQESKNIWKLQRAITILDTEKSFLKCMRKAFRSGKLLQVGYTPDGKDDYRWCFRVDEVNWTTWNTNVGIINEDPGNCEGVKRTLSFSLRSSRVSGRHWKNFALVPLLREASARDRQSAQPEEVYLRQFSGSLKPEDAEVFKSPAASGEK

`Cc1oncc1C(=O)Nc1ccc(C(F)(F)F)cc1`: the Potency entry in [1], in test [2], in [6], in test [7], in [8] and in test [11] was “inactive” in each case. For the same compound, the Potency result in test [18] is “inactive”. The compound was called inactive in test [3], in [4], in [5], in test [9], in test [12] and in test [13]. Also, the result in [14], in [15], in test [16] and in test [17] was inactive. Further, the Potency in test [10] is 2060 nM (active). Further, the viability change in test [11] was determined as 0.653%.

On to `Clc1cccc(Cl)c1NC1=NCCN1`, for which the Potency entry in [1], in test [2], in test [6], in test [7], in test [8] and in test [10] was “inactive” throughout. The Potency entry in test [19], in [11] and in test [18] was “inactive” each time. The result in [3], in test [4], in test [5], in test [12], in test [13] and in test [14] was inactive. Moreover, the outcome in [15] and in [16] was inactive. In addition, the viability change in test [11] turned out to be 0.846%.

Take `Nc1nc2ccc(OC(F)(F)F)cc2s1`: the Potency entry in [1], in test [2], in test [6], in test [7], in test [8] and in [11] was “inactive” each time. Besides, in test [18], the Potency result was “inactive”. The compound was classed as inactive in [3], in test [4], in [5], in test [12], in test [13] and in test [14]. In addition, the result in test [15], in [16] and in test [17] was inactive. Also, the viability change in test [11] is -4.99%.

In the case of `CCC(C)N(C)C(=O)c1cc2ccccc2c(-c2ccccc2Cl)n1` (stereo unspecified), the Potency result in [1], in [2], in test [6], in test [7], in test [8] and in test [10] was “inactive” in each case. Besides, the Potency entry in test [19], in test [11] and in [18] was “inactive” each time. Besides, the outcome in test [3], in test [4], in test [5], in test [12], in test [13] and in test [14] was inactive. Further, the compound was called inactive in test [15] and in test [16]. Besides, the activation in [20] is -6.5% (inactive). Further, the viability change in test [11] is -9.44%.

For the compound `O=C1CCC(N2C(=O)c3ccccc3C2=O)C(=O)N1` (stereo unspecified), the Potency entry in test [1], in test [2], in [6], in test [7], in test [8] and in test [10] was “inactive” throughout. In addition, the Potency result in [19], in test [11] and in [18] was “inactive” each time. The compound was called inactive in test [3], in test [4], in test [5], in test [12], in [13] and in test [14]. Further, the call in test [15] and in test [16] was inactive. Moreover, in test [20], the activation is 0.188% (inactive). Also, the viability change in test [11] is -1.75%.

As for `N=c1nc(N2CCCCC2)cc(N)n1O`, the Potency result in [1], in test [2], in test [6], in [7], in test [8] and in test [10] was “inactive” throughout. Moreover, the Potency entry in test [19], in test [11] and in test [18] was “inactive” throughout. Further, the compound was classed as inactive in test [3], in [4], in test [5], in [12], in test [13] and in test [14]. In addition, the call in [15] and in test [16] was inactive. The activation in [20] is 0% (inactive). Further, the viability change in [11] was -11.3%.
